This passage reports nuclear beta-catenin stimulation and insulin secretion stimulation results from PubChem BioAssay.

Molecules are shown by their SMILES. Active and inactive are the calls of the source.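 How the source made its calls: active means compound raises insulin release from rat beta cells at 5 mM glucose, no numeric limit stated; inactive means the rest.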
Further: reference of the scale not given here.

The first assay can be described thus: stimulators of nuclear beta-catenin in C2C12, primary screen, imaging, WNT3A-conditioned medium, mouse C2C12, NPC library (AID 1117326). The conditions noted are these: stimulation, at 2 µM, stronger effect = higher value.
Turning to `CC12CC3CC(C)(C1)CC(N)(C3)C2`, the nuclear beta-catenin stimulation came to 1%.

As to `CC(=O)OCC(CCn1cnc2cnc(N)nc21)COC(C)=O`, the nuclear beta-catenin stimulation turned out to be 2.8%.

Regarding `S=c1nc[nH]c2nc[nH]c12`, the nuclear beta-catenin stimulation came out at 0.6%.

As for `Oc1c(Cl)cc(Cl)c2cccnc12`, the nuclear beta-catenin stimulation was found to be 10.8%.

Take `CC1=NS(=O)(=O)c2cc(Cl)ccc2N1`: the nuclear beta-catenin stimulation came to 2.4%.

For `OC(Cn1cncn1)(Cn1cncn1)c1ccc(F)cc1F`, the nuclear beta-catenin stimulation stood at 1.1%.

Regarding `NCCc1ccc(O)c(O)c1`, the nuclear beta-catenin stimulation was found to be 0.8%.

Consider `CN=C(NC#N)NCCSCc1nc[nH]c1C`, for which the nuclear beta-catenin stimulation was -1.1%.

Take `COc1c(N2CCNC(C)C2)c(F)cc2c(=O)c(C(=O)O)cn(C3CC3)c12` (stereo not drawn): the nuclear beta-catenin stimulation was determined as 2.5%.

For `CC1COc2c(N3CCN(C)CC3)c(F)cc3c(=O)c(C(=O)O)cn1c23` (stereo not drawn), the nuclear beta-catenin stimulation is -0.9%.

Consider `O=C(C1CCCCC1)N1CC(=O)N2CCc3ccccc3C2C1` (stereo not drawn), for which the nuclear beta-catenin stimulation is -1.1%.

Regarding `CCc1cc(C(N)=S)ccn1`, the nuclear beta-catenin stimulation is 0.5%.

On to `CC1=C(/C=C/C(C)=C/C=C/C(C)=C/C(=O)O)C(C)(C)CCC1`, for which the nuclear beta-catenin stimulation amounted to 8.1%.

`CCCCNc1cc(C(=O)O)cc(S(N)(=O)=O)c1Oc1ccccc1`: the nuclear beta-catenin stimulation is -0.1%.

Consider `O=c1[nH]cnc2[nH]ncc12`, for which the nuclear beta-catenin stimulation was determined as 1%.

On to `O=C1c2c(O)ccc(O)c2C(=O)c2c(NCCNCCO)ccc(NCCNCCO)c21`, for which the nuclear beta-catenin stimulation was 14.4%.

As to `O=C(O)c1cc(=O)c2c(OCC(O)COc3cccc4oc(C(=O)O)cc(=O)c34)cccc2o1`, the nuclear beta-catenin stimulation was 1.3%.

As to `CC(C)C(=O)Nc1ccc([N+](=O)[O-])c(C(F)(F)F)c1`, the nuclear beta-catenin stimulation is -0.2%.

Consider `CC(COc1ccccc1)N(CCCl)Cc1ccccc1` (stereo not drawn), for which the nuclear beta-catenin stimulation is -0.3%.

On to `CCCc1nc2c(C)cc(-c3nc4ccccc4n3C)cc2n1Cc1ccc(-c2ccccc2C(=O)O)cc1`, for which the nuclear beta-catenin stimulation amounted to 1.8%.

`CC(=O)CC(c1ccccc1)c1c(O)c2ccccc2oc1=O` (stereo not drawn): the nuclear beta-catenin stimulation came to 0.2%.

For `NS(=O)(=O)c1cc2c(cc1Cl)NCNS2(=O)=O`, the nuclear beta-catenin stimulation came out at 0.8%.

As for `CS(=O)(=O)OCCCCOS(C)(=O)=O`, the nuclear beta-catenin stimulation was 0.6%.

Take `CCOC(=O)C1=C(C)NC(C)=C(C(=O)OC)C1c1cccc([N+](=O)[O-])c1` (stereo not drawn): the nuclear beta-catenin stimulation was found to be 1.2%.

Turning to `COc1ccccc1OCCNCC(O)COc1cccc2[nH]c3ccccc3c12` (stereo not drawn), the nuclear beta-catenin stimulation came to 2%.

`O=C(O)CCCc1ccccc1`: the nuclear beta-catenin stimulation came out at 0.9%.

Consider `NNCCc1ccccc1`, for which the nuclear beta-catenin stimulation worked out at 0.7%.

With `CC1Cc2ccccc2N1NC(=O)c1ccc(Cl)c(S(N)(=O)=O)c1` (stereo not drawn), the nuclear beta-catenin stimulation was found to be 6%.

On to `CC(C)Cc1ccc(C(C)C(=O)O)cc1` (stereo not drawn), for which the nuclear beta-catenin stimulation is 1.7%.

For `N[C@@H]1CONC1=O`, the nuclear beta-catenin stimulation was determined as 3.4%.

For the compound `CCN(Cc1ccncc1)C(=O)C(CO)c1ccccc1` (stereo not drawn), the nuclear beta-catenin stimulation is -1.9%.

`CCCc1cc(=O)[nH]c(=S)[nH]1`: the nuclear beta-catenin stimulation stood at 0.8%.

Consider `O=C(O)c1cccnc1`, for which the nuclear beta-catenin stimulation was -0.5%.

For the compound `CC(C[N+](C)(C)C)OC(N)=O` (stereo not drawn), the nuclear beta-catenin stimulation is -1.3%.

As for `COc1ccc(Cl)cc1C(=O)NCCc1ccc(S(=O)(=O)NC(=O)NC2CCCCC2)cc1`, the nuclear beta-catenin stimulation was -0.5%.

On to `N[C@@H](Cc1cc(I)c(Oc2cc(I)c(O)c(I)c2)c(I)c1)C(=O)O`, for which the nuclear beta-catenin stimulation was -1.8%.

Take `CC1(C)O[C@@H]2[C@@H](CO[C@@]3(COS(N)(=O)=O)OC(C)(C)O[C@@H]23)O1`: the nuclear beta-catenin stimulation came out at 0.6%.

Take `COCCOC(=O)C1=C(C)NC(C)=C(C(=O)OC(C)C)C1c1cccc([N+](=O)[O-])c1` (stereo not drawn): the nuclear beta-catenin stimulation was 1.2%.

On to `NNC(=O)c1ccncc1`, for which the nuclear beta-catenin stimulation was -1.2%.

The next assay can be described thus: stimulators of insulin release from INS-1E, primary screen, cell-based, 5 mM glucose, NPC library (AID 1117329). To be noted: rat INS-1E insulin secretion, at 10 µM, stronger effect = higher value.
With `CC12CC3CC(C)(C1)CC(N)(C3)C2`, the insulin secretion stimulation is 12% (inactive).

On to `CC(=O)OCC(CCn1cnc2cnc(N)nc21)COC(C)=O`, for which the insulin secretion stimulation was 0.7% (inactive).

Take `S=c1nc[nH]c2nc[nH]c12`: the insulin secretion stimulation is 0.6% (inactive).

As to `Oc1c(Cl)cc(Cl)c2cccnc12`, the insulin secretion stimulation is -1.7% (inactive).

On to `CC1=NS(=O)(=O)c2cc(Cl)ccc2N1`, for which the insulin secretion stimulation was 1.9% (inactive).

With `OC(Cn1cncn1)(Cn1cncn1)c1ccc(F)cc1F`, the insulin secretion stimulation was 4.05% (inactive).

As to `NCCc1ccc(O)c(O)c1`, the insulin secretion stimulation is -3% (inactive).

`CN=C(NC#N)NCCSCc1nc[nH]c1C`: the insulin secretion stimulation was 1.3% (inactive).

On to `COc1c(N2CCNC(C)C2)c(F)cc2c(=O)c(C(=O)O)cn(C3CC3)c12` (stereo not drawn), for which the insulin secretion stimulation was -1.15% (inactive).

In the case of `CC1COc2c(N3CCN(C)CC3)c(F)cc3c(=O)c(C(=O)O)cn1c23` (stereo not drawn), the insulin secretion stimulation is 3.4% (inactive).

As for `O=C(C1CCCCC1)N1CC(=O)N2CCc3ccccc3C2C1` (stereo not drawn), the insulin secretion stimulation is 2.5% (inactive).

As to `CCc1cc(C(N)=S)ccn1`, the insulin secretion stimulation was 1% (inactive).

Regarding `CC1=C(/C=C/C(C)=C/C=C/C(C)=C/C(=O)O)C(C)(C)CCC1`, the insulin secretion stimulation is 1.8% (inactive).

On to `CCCCNc1cc(C(=O)O)cc(S(N)(=O)=O)c1Oc1ccccc1`, for which the insulin secretion stimulation is -0.7% (inactive).

On to `O=c1[nH]cnc2[nH]ncc12`, for which the insulin secretion stimulation is -2.4% (inactive).

Turning to `O=C1c2c(O)ccc(O)c2C(=O)c2c(NCCNCCO)ccc(NCCNCCO)c21`, the insulin secretion stimulation was 3.9% (inactive).

Turning to `O=C(O)c1cc(=O)c2c(OCC(O)COc3cccc4oc(C(=O)O)cc(=O)c34)cccc2o1`, the insulin secretion stimulation is 1.6% (inactive).

Regarding `CC(C)C(=O)Nc1ccc([N+](=O)[O-])c(C(F)(F)F)c1`, the insulin secretion stimulation was 3.4% (inactive).

Regarding `CC(COc1ccccc1)N(CCCl)Cc1ccccc1` (stereo not drawn), the insulin secretion stimulation was 2.8% (inactive).

Take `CCCc1nc2c(C)cc(-c3nc4ccccc4n3C)cc2n1Cc1ccc(-c2ccccc2C(=O)O)cc1`: the insulin secretion stimulation is -0.5% (inactive).

For `CC(=O)CC(c1ccccc1)c1c(O)c2ccccc2oc1=O` (stereo not drawn), the insulin secretion stimulation was 0.2% (inactive).

For the compound `NS(=O)(=O)c1cc2c(cc1Cl)NCNS2(=O)=O`, the insulin secretion stimulation was -1.9% (inactive).

In the case of `CS(=O)(=O)OCCCCOS(C)(=O)=O`, the insulin secretion stimulation is 0.2% (inactive).

For the compound `CCOC(=O)C1=C(C)NC(C)=C(C(=O)OC)C1c1cccc([N+](=O)[O-])c1` (stereo not drawn), the insulin secretion stimulation was 2.2% (inactive).

For `COc1ccccc1OCCNCC(O)COc1cccc2[nH]c3ccccc3c12` (stereo not drawn), the insulin secretion stimulation was 1.9% (inactive).

For `O=C(O)CCCc1ccccc1`, the insulin secretion stimulation is 1.8% (inactive).

On to `NNCCc1ccccc1`, for which the insulin secretion stimulation is -0.6% (inactive).

For `CC1Cc2ccccc2N1NC(=O)c1ccc(Cl)c(S(N)(=O)=O)c1` (stereo not drawn), the insulin secretion stimulation was -0.1% (inactive).

With `CC(C)Cc1ccc(C(C)C(=O)O)cc1` (stereo not drawn), the insulin secretion stimulation is -2.6% (inactive).

As to `N[C@@H]1CONC1=O`, the insulin secretion stimulation was 1.4% (inactive).

For `CCN(Cc1ccncc1)C(=O)C(CO)c1ccccc1` (stereo not drawn), the insulin secretion stimulation was 1.6% (inactive).

Take `CCCc1cc(=O)[nH]c(=S)[nH]1`: the insulin secretion stimulation was -0.9% (inactive).

For the compound `O=C(O)c1cccnc1`, the insulin secretion stimulation is -1.6% (inactive).

With `CC(C[N+](C)(C)C)OC(N)=O` (stereo not drawn), the insulin secretion stimulation was 0.3% (inactive).

In the case of `COc1ccc(Cl)cc1C(=O)NCCc1ccc(S(=O)(=O)NC(=O)NC2CCCCC2)cc1`, the insulin secretion stimulation was 28.1% (active).

As for `N[C@@H](Cc1cc(I)c(Oc2cc(I)c(O)c(I)c2)c(I)c1)C(=O)O`, the insulin secretion stimulation is 1.4% (inactive).

Regarding `CC1(C)O[C@@H]2[C@@H](CO[C@@]3(COS(N)(=O)=O)OC(C)(C)O[C@@H]23)O1`, the insulin secretion stimulation is -0.2% (inactive).

For the compound `COCCOC(=O)C1=C(C)NC(C)=C(C(=O)OC(C)C)C1c1cccc([N+](=O)[O-])c1` (stereo not drawn), the insulin secretion stimulation is -0.5% (inactive).

With `NNC(=O)c1ccncc1`, the insulin secretion stimulation is -0.1% (inactive).
